Measured values published in PMC5540273 (PLoS ONE, 2017).

Key:
Details in all cases: concentration: 1 μM, replicates: in singlicate; n = 1
DRAK1 = test system: T1, DRAK1
T1 construct: gene STK17A

DRAK2 = test system: T2, DRAK2
T2 construct: gene STK17B

DYRK1A = test system: DYRK1A
DYRK1B = test system: DYRK1B
DYRK2 = test system: DYRK2
EGFR = test system: EGFR
EIF2AK1 = test system: EIF2AK1
EPHA1 = test system: EPHA1
EPHA2 = test system: EPHA2
EPHA3 = test system: EPHA3
EPHA4 = test system: EPHA4
EPHA5 = test system: EPHA5
EPHA6 = test system: EPHA6
EPHA7 = test system: EPHA7
EPHA8 = test system: EPHA8
EPHB1 = test system: EPHB1
EPHB2 = test system: EPHB2
EPHB3 = test system: EPHB3
EPHB4 = test system: EPHB4
EPHB6 = test system: EPHB6
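Note: KINOMEscan kinase panel screen.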

Compound	%Inh (DRAK1) [%]	%Inh (DRAK2) [%]	%Inh (DYRK1A) [%]	%Inh (DYRK1B) [%]	%Inh (DYRK2) [%]	%Inh (EGFR) [%]	%Inh (EIF2AK1) [%]	%Inh (EPHA1) [%]	%Inh (EPHA2) [%]	%Inh (EPHA3) [%]	%Inh (EPHA4) [%]	%Inh (EPHA5) [%]	%Inh (EPHA6) [%]	%Inh (EPHA7) [%]	%Inh (EPHA8) [%]	%Inh (EPHB1) [%]	%Inh (EPHB2) [%]	%Inh (EPHB3) [%]	%Inh (EPHB4) [%]	%Inh (EPHB6) [%]
CS(=O)(=O)c1ccc(-c2nc3n(c2-c2ccncc2)CCC3)cc1 [SKF-105942]	0	0	20	0	5	5	13	1	6	0	20	0	8	10	13	8	9	14	32	0
CN(C)CCN(C)C(=O)c1cc(-c2ccncc2)c(-c2ccc(Cl)c(O)c2)o1.Cl.Cl [SB-710397]	23	0	9	0	0	30	0	45	5	0	6	0	8	13	16	8	12	11	5	5
COc1cccc(-c2cc(-c3c[nH]nc3-c3ccccn3)ccn2)c1 [GW680338]	0	2	13	14	1	31	2	0	0	11	2	0	0	0	8	7	16	2	15	0
Cc1ccccc1-n1cnc2c(N)ncnc21 [SKF-97510]	0	47	0	0	0	0	0	0	0	0	4	0	0	0	0	1	0	0	0	7
Cc1ccc(-c2cc(-c3c[nH]nc3-c3ccccn3)ccn2)cc1 [GW684088]	12	0	11	6	0	6	0	0	0	49	7	0	8	10	15	9	0	9	20	7
COc1ccc2nc(-c3cccc(C)n3)nc(Nc3ccncc3)c2c1 [GSK204919]	0	0	24	0	0	20	0	0	20	0	23	0	18	0	9	6	0	14	15	0
Cl.NC(=O)c1cccc(Nc2nccc(Nc3ccc(Oc4cccc(Cl)c4)c(Cl)c3)n2)c1 [GW659008]	13	0	5	4	13	96.9	0	0	0	5	3	0	0	3	19	0	0	0	16	68
COc1ccc(Nc2nccc(NCCNC(=O)Nc3ccccc3F)n2)cc1 [GSK1379901]	2	0	19	0	6	20	10	33	25	0	14	0	6	7	25	0	0	27	32	4
Cl.O=C(Nc1cccc(-c2nn3ncccc3c2-c2ccnc(Nc3cccnc3)n2)c1)c1c(F)cccc1F [GSK312879]	1	0	22	18	6	98.9	17	4	0	2	1	0	1	7	27	13	0	0	12	10
Cn1ccc2ncnc(Oc3cccc(C(=O)Nc4ccccc4)c3)c21	0	12	2	24	0	0	18	0	0	0	4	16	0	0	0	0	0	0	9	0
Cc1cc(N2Cc3ccccc3C2)nc(Nc2ccc(S(=O)(=O)N3CCOCC3)cc2)n1.Cl [GSK1669917]	17	0	11	19	0	23	0	0	19	0	0	0	0	0	7	0	0	0	6	10
O=C(Nc1n[nH]c2nc(-c3nccs3)c(Br)cc12)C1CC1 [SB-742251]	0	0	30	0	36	0	1	0	0	0	24	1	32	18	35	0	15	29	17	59
Cc1cc(-c2ccc3c(c2)CC[C@@H](N[C@@H](C)c2ccccc2)C3)cnc1N.Cl [GW412617]	0	11	19	17	0	31	0	14	14	0	13	1	10	0	8	9	0	9	11	48
Nc1nc(-c2nccs2)c(-c2ccnc3ccccc23)s1 [GW693542]	9	0	20	25	7	26	3	5	3	0	11	0	8	10	17	13	0	10	1	5
Cc1cccc(-c2nc(Nc3ccncc3)c3ccccc3n2)n1 [GW855857]	2	7	0	27	0	6	0	23	18	0	18	0	0	0	7	3	16	11	26	0
COc1ccc(Nc2nccc(-c3cccc(NC(=O)c4cc5cc(F)ccc5[nH]4)c3)n2)cc1 [GSK1229782]	24	0	5	25	12	22	10	56	9	35	6	0	11	10	26	32	14	25	32	25
COc1ccc(C2=C(Nc3cccc(C(=O)O)c3)C(=O)NC2=O)cc1 [SB-390765]	19	7	9	0	20	0	11	7	9	11	21	7	16	0	10	5	9	20	9	19
COc1ccccc1-c1ccc2c(NC(=O)C3CC3)n[nH]c2n1 [SB-711239]	5	0	12	16	2	2	0	0	18	0	13	0	9	4	9	0	11	15	14	6
O=C1NC(=O)C(N2CCc3ccccc32)=C1c1ccccc1Cl [SB-373598]	0	0	18	0	6	25	0	10	27	12	24	0	18	18	36	9	0	14	20	31
